From PubChem BioAssay (NCATS)
Records with an inconclusive call do not appear. The source made the active and inactive calls. Unless noted, calls follow the shape of the dose curve; as a rule, active = well fitted curve in the direction sought with a large enough effect; inconclusive = small, poorly fitted or top-dose-only effect, or another doubt; inactive = no such curve, though single readings can be large; an effect the other way counts as inactive or inconclusive.

Experiments:
[1] = AP1 Signaling Pathway (AID 357; active = well fitted curve in either direction with a large enough effect, not every such curve was filed as active;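 also: ME-180 reporter cells stimulated with EGF at its EC50 level; % is scaled to controls: 0 for no effect and ±100 for the full control effect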); conditions: ME-180 AP-1-bla reporter, EGF-induced, beta-lactamase ratio, 5 h; at 7.69 µM (top of the series) unless noted
Procedure, shortened: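 Modulation of EGF-driven AP-1 transcription was assessed with a beta-lactamase reporter in ME-180 cells. Compound and EC50 EGF were co-incubated 5 hours at 37 °C before 2.5-hour CCF4 loading at room temperature and dual-emission reading.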

[2] = biological target: Cytochrome P450 1A2 (Homo sapiens) (UniProt P05177); assay: p450-cyp1a2 (AID 410; calls by dose curve; also: potency is read from the fitted curve at half-maximal effect;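 as to activity change, negative = inhibition: -100% = full effect of reference inhibitor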)
Chain of Cytochrome P450 1A2 (Homo sapiens) (P05177 whole entry, looked up): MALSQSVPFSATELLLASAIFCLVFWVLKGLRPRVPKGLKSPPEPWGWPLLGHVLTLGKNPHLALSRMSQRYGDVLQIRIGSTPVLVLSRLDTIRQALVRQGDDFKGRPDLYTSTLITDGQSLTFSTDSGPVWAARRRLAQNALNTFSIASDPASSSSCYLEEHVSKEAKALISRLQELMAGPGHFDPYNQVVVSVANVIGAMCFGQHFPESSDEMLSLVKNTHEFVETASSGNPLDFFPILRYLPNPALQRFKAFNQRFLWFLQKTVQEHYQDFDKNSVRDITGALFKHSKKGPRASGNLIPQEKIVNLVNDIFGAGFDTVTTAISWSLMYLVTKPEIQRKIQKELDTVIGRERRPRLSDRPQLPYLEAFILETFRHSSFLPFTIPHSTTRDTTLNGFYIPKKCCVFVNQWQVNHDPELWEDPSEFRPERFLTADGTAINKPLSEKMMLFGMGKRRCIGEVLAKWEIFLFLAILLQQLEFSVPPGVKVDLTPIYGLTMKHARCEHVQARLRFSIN
Procedure, shortened: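 Luminescent readout of luciferin formed from Luciferin-ME by human CYP1A2; data normalized against complete inhibition by 57 uM furafylline. Enzyme 20nM, substrate 100uM at Km, 100mM KPO4 buffer, 60 min reaction at room temperature.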

[3] = Stat Signaling Pathway (AID 446; active = well fitted curve in either direction with a large enough effect, not every such curve was filed as active;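 also: ME-180 cervical cancer cells given 40 pM IL-6 alongside compound; SIE-controlled beta-lactamase reporter measured as 460/530 nm FRET emission ratio; % is scaled to controls: 0 for no effect and ±100 for the full control effect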); conditions: ME-180 SIE beta-lactamase reporter, IL-6 stimulated, 5 h; at 7.69 µM (top of the series) unless noted
Procedure, shortened: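 ME-180 SIE-bla cells; overnight plating; cpd + IL-6 40 pM, 5 h, 37 C; LiveBLAzer 2.5 h RT; 460/530 nm emission ratio. Normalized to 300 pM IL-6 and 125 nM JAK inhibitor controls.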

[4] = biological target: Glucocorticoid receptor (Homo sapiens) (UniProt P04150); assay: GR-EFC Redistribution (AID 451; calls by dose curve; also: potency is read from the fitted curve at half-maximal effect); conditions: CHO-K1 GR-EFC translocation, beta-gal luminescence, 2 h
Chain of Glucocorticoid receptor (Homo sapiens) (P04150 whole entry, looked up, the tested form may be a part): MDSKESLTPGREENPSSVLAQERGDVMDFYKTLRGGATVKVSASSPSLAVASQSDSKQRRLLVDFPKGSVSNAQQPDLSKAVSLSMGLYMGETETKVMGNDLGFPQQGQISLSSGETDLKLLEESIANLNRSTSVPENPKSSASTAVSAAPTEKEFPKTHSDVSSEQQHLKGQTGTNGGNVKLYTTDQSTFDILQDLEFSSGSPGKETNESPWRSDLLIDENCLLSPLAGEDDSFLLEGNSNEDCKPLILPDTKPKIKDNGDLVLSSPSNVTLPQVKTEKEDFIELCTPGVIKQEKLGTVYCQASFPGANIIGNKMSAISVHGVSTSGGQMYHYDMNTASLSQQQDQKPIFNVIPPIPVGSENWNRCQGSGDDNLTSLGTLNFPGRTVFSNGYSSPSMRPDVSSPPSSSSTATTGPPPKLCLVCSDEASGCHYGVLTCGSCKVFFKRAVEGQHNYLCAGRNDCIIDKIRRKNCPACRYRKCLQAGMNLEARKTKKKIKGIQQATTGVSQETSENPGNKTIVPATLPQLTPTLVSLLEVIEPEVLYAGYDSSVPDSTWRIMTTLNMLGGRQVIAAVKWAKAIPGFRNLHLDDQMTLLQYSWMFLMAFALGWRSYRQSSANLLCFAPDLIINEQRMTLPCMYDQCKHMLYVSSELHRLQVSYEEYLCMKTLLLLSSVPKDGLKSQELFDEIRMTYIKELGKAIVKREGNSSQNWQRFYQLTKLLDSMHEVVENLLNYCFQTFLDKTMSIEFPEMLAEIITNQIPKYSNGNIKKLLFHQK
Procedure, shortened: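 Translocation of GR-ED fusion to nuclear EA restores b-gal, read by luminescence after 1 h room-temperature detection. Engineered CHO-K1 biosensor cells, 1,000/well, exposed 2 h at 37 C to titrations up to 46 uM final.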

[5] = biological target: Mitogen-activated protein kinase 10 (Mus musculus) (UniProt Q61831); assay: JNK3 AlphaScreen Assay (AID 530; active = well fitted curve in either direction with a large enough effect, not every such curve was filed as active;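 also: kinase came from lysate of stimulated human HepG2 cells; signal reports phosphorylation of biotinylated GST-cJun 1-79 at Ser73 with 10 µM ATP; % is scaled to controls: 0 for no effect and ±100 for the full control effect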)
Procedure, shortened: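 Compound titrations were preincubated 15 minutes at room temperature with substrate, antibody and pre-activated JNK3-containing HepG2 lysate. Reactions were started with 10 uM ATP and stopped with EDTA-containing bead buffer for AlphaScreen detection.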

[6] = biological target: 3',5'-cyclic-AMP phosphodiesterase 4B (Homo sapiens) (UniProt Q07343); assay: qHTS Assay for Inhibitors of PDE-IV (AID 607; active = well fitted activation curve with a large enough effect in the main read-out, with a control signal flat, not every such curve was filed as active; also: % of control where 0% means no effect)
Chain of 3',5'-cyclic-AMP phosphodiesterase 4B (Homo sapiens) (Q07343 whole entry, looked up): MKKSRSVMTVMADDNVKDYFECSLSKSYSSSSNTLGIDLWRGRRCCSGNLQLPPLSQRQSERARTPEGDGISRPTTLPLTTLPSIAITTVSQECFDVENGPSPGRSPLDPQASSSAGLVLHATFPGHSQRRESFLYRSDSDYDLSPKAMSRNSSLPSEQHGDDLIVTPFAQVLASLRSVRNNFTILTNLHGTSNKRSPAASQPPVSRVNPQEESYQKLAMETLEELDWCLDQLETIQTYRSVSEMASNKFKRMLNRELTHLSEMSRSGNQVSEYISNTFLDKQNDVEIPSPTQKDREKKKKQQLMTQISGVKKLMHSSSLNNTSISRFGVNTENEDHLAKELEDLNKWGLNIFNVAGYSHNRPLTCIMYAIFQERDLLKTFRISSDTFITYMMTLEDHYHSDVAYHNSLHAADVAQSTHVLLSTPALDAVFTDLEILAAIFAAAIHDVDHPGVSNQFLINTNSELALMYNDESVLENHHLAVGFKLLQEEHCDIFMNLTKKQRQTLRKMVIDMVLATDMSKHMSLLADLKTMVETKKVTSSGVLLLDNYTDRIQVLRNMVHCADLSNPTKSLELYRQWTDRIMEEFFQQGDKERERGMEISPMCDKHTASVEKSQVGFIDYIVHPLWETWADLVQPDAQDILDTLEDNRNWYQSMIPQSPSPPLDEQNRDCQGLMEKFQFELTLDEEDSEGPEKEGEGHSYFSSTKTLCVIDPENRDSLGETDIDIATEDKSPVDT
Procedure, shortened: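 ACTOne HEK293 cells carry a modified cAMP-gated CNG channel and express endogenous PDE4; plated 1000 cells/well, compounds up to 22.9 uM final. Membrane-potential dye fluorescence (ex 535/em 590) was read; parental cells received 10 uM forskolin + 100 uM RO 20-1724.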

[7] = biological target: Cytochrome P450 3A4 (Homo sapiens) (UniProt P08684); assay: qHTS Assay for Inhibitors and Substrates of Cytochrome P450 3A4 (AID 884); also: % is scaled to controls: 0 for no effect and ±100 for the full control effect; nearly all actives have a fitted effect of over 50% in size
Chain of Cytochrome P450 3A4 (Homo sapiens) (P08684 whole entry, looked up): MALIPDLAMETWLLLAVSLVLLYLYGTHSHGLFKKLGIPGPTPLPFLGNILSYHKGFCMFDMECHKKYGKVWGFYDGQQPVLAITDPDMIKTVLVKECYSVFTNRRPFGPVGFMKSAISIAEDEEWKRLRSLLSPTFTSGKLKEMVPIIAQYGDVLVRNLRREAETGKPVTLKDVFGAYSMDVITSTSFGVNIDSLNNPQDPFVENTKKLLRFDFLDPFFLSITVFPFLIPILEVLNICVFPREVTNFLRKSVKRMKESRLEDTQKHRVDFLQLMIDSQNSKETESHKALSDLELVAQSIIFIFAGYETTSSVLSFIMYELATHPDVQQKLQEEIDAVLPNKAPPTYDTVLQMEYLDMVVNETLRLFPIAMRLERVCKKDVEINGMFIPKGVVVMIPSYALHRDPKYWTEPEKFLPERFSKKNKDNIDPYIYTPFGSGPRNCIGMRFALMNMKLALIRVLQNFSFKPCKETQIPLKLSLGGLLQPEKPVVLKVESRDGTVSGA
Procedure, shortened: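 20 nM human CYP3A4 with 25 uM Luciferin-PPXE (at KM) in 200 mM KPO4, preincubated 10 min with compound; NADPH regeneration started a 60 min RT reaction. Luciferin detected by luminescence, normalized to 57 uM ketoconazole as full inhibition.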

[8] = biological target: Cytochrome P450 3A4 (Homo sapiens) (UniProt P08684); assay: qHTS Assay for Activators of Cytochrome P450 3A4 (AID 885); also: nearly all actives have a fitted effect of over 65% in size; also: potency is read from the fitted curve at half-maximal effect
Procedure, shortened: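 20nM CYP3A4 + 25uM Luciferin-PPXE (=KM), 200mM KPO4; cpd 10 min RT; NADPH regen, 60 min RT; stop w/ detection buffer, 20 min; luminescence. Normalized to 57 uM ketoconazole.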

[9] = qHTS Assay for Lipid Storage Modulators (AID 1519; calls by dose curve); conditions: Drosophila S3 cells, BODIPY lipid droplet/cell ratio, laser cytometry, cells loaded with oleic acid; for activity change, negative = inhibition: at 57.5 µM (top of the series)
Procedure, shortened: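 Cells seeded at 5,000 per well were treated with compounds over a concentration series and loaded with oleic acid (400 uM, as added). Lipid droplet fluorescence (488 nm excitation, 500-530 nm channel) was read by laser-scanning cytometry and normalized to 20 uM Triacsin C.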

[10] = Primary qHTS for small molecule stabilizers of the endoplasmic reticulum resident proteome: Secreted ER Calcium Modulated Protein (SERCaMP) assay (AID 1508630); also: % is scaled to controls: 0 for no effect and ±100 for the full control effect
Procedure, shortened: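 GLuc-SERCaMP-expressing SH-SY5Y cells, pretreated 16 h with compound, are challenged with thapsigargin to empty ER calcium stores; after 4 h, coelenterazine is added directly to the medium and luminescence is imaged.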

[11] = NFAT Signaling Pathway (AID 444; active = well fitted curve in either direction with a large enough effect, not every such curve was filed as active); conditions: Jurkat NFAT-bla M1, carbachol, beta-lactamase ratio, 5 h; at 7.69 µM (top of the series) unless noted
Procedure, shortened: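 Read-out: CCF4 FRET ratio (460 nm/530 nm) after 1 h RT dye loading, used for %activity and AC50 from titration series. Cells: Jurkat NFAT-β-lactamase/M1 line, treated with compound plus 1 uM carbachol for 5 h, 37 °C.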

[12] = biological target: Ubiquitin carboxyl-terminal hydrolase 1 (Homo sapiens) (UniProt O94782); assay: Inhibitors of USP1/UAF1: Pilot qHTS (AID 504865);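 also: rhodamine fluorescence freed from ubiquitin-rhodamine substrate followed over time; top concentration of the series differs between compounds; % is scaled to controls: 0 for no effect and ±100 for the full control effect; nearly all actives have a fitted effect of over 35% in size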
Chain of Ubiquitin carboxyl-terminal hydrolase 1 (Homo sapiens) (O94782 whole entry, looked up): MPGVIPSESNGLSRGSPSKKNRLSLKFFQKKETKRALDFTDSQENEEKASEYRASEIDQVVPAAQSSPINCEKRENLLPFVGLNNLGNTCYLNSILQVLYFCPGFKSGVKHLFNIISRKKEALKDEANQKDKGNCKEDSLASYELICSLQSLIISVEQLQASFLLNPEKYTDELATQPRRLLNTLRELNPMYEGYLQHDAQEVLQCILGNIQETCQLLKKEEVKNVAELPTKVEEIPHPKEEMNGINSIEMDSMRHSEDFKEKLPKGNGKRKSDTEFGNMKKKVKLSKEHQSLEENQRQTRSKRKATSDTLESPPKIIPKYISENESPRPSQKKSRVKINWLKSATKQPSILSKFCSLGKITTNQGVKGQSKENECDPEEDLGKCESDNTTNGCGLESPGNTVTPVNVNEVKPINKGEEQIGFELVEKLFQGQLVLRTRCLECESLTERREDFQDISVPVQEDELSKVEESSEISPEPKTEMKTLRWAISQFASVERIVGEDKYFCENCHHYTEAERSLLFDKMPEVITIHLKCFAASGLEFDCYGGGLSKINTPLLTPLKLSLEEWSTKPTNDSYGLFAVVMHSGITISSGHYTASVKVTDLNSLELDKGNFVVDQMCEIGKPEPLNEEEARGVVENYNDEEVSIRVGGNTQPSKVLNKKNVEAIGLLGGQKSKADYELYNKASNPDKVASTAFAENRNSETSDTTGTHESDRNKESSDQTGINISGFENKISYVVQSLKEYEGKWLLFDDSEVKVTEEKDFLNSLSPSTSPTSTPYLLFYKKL
Procedure, shortened: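 Kinetic fluorescence assay: 1nM USP1/UAF1, 15 min compound preincubation, then 150nM Ub-Rho; 480/540 nm.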

[13] = biological target: Glucocorticoid receptor (Homo sapiens) (UniProt P04150); assay: GR-GFP Redistribution (AID 450;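 active = compounds whose dose series gives a full or clear partial fitted curve of increased nuclear translocation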; also: potency is read from the fitted curve at half-maximal effect); conditions: U2OS GR-GFP nuclear translocation, laser cytometry, 2 h
[14] = biological target: Dual specificity protein kinase CLK4 (Homo sapiens) (UniProt Q9HAZ1); assay: qHTS Assay for Inhibitors of CDC-like Kinase 4 (Kinase-Glo Assay) (AID 1770); also: % is scaled to controls: 0 for no effect and ±100 for the full control effect; nearly all actives have a fitted effect of over 65% in size
Procedure, shortened: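 Inhibition was judged from remaining ATP, measured by Ultra-Glo luciferase bioluminescence after Clk4 (25 nM) had acted on RS peptide at 1 uM ATP for 4.5 hours, room temperature.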

[15] = biological target: Dual specificity protein kinase CLK4 (Homo sapiens) (UniProt Q9HAZ1); assay: qHTS Assay for Inhibitors of CDC-like Kinase 4 (ADP-FP Assay) (AID 1795);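 also: recombinant human CLK4 phosphorylating RS repeat peptide at 1 µM ATP; % is scaled to controls: 0 for no effect and ±100 for the full control effect; nearly all actives have a fitted effect of over 60% in size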
Procedure, shortened: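 Inhibition of ADP formation by 6.25 nM Clk4 is measured using 1 uM ATP and 100 uM RS repeat peptide over one hour. Produced ADP displaces a fluorescent tracer from antibody, lowering polarization.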

[16] = biological target: Rap guanine nucleotide exchange factor 3 (Homo sapiens) (UniProt O95398); assay: Confirmatory qHTS for antagonist of cAMP-regulated guanine nucleotide exchange factor 3 (EPAC1) (AID 1645880);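 also: plate controls were DMSO only for no effect and full effect of the ATA control for full effect; nearly all actives have a fitted effect of over 55% in size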
Chain of Rap guanine nucleotide exchange factor 3 (Homo sapiens) (O95398 whole entry, looked up): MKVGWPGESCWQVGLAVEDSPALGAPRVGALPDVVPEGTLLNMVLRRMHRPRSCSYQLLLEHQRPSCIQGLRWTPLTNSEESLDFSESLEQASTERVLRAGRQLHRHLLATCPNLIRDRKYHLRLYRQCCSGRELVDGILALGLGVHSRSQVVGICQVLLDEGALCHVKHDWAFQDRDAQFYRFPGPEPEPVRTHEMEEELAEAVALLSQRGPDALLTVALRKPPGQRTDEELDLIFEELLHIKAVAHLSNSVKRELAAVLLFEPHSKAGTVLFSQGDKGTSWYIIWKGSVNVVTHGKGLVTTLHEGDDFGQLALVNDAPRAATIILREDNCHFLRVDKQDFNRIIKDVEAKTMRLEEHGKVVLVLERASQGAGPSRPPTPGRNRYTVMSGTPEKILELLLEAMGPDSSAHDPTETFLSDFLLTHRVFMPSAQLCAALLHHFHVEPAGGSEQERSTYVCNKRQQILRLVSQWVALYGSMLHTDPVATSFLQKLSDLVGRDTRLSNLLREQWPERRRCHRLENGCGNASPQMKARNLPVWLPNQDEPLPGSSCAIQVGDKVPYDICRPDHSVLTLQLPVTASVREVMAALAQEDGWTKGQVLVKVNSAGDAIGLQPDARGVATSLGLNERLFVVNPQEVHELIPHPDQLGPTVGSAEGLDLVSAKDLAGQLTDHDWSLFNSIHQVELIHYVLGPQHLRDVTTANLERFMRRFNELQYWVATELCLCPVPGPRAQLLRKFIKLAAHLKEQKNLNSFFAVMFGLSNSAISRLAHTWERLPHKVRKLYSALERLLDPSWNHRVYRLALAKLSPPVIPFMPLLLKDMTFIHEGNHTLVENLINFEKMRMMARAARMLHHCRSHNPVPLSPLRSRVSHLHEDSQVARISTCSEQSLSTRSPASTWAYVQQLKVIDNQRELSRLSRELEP
Procedure, shortened: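 Nucleotide exchange uses 100 nM EPAC1, 250 nM RAP1B-BODIPY-GDP and 50 uM GDP, with compounds in a concentration-titration series. After 5 min at room temperature, fluorescence (480 nm ex/540 nm em) is read every 5 min for 30 min. Data are normalized to control ATA and DMSO.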

[17] = biological target: Rap guanine nucleotide exchange factor 3 (Homo sapiens) (UniProt O95398); assay: Confirmatory qHTS for agonist of cAMP-regulated guanine nucleotide exchange factor 3 (EPAC1) (AID 1645881);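 also: EPAC1 catalysed release of BODIPY-GDP from Rap1B seen as fluorescence loss; 100% = effect of cAMP agonist control; nearly all actives have a fitted effect of over 75% in size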
[18] = biological target: Rap guanine nucleotide exchange factor 4 (Homo sapiens) (UniProt Q8WZA2); assay: Confirmatory qHTS for antagonist of cAMP-regulated guanine nucleotide exchange factor 4 (EPAC2) (AID 1645885); also: % is scaled to controls: 0 for no effect and ±100 for the full control effect; nearly all actives have a fitted effect of over 25% in size
[19] = biological target: Lysosomal acid glucosylceramidase (Homo sapiens) (UniProt P04062); assay: Glucocerebrosidase-p2 (AID 348; in the data active = potency below about 10 µM; also: potency is read from the fitted curve at half-maximal effect); conditions: purified GBA, blue fluorogenic substrate, 40 min
Chain of Lysosomal acid glucosylceramidase (Homo sapiens) (P04062 whole entry, looked up): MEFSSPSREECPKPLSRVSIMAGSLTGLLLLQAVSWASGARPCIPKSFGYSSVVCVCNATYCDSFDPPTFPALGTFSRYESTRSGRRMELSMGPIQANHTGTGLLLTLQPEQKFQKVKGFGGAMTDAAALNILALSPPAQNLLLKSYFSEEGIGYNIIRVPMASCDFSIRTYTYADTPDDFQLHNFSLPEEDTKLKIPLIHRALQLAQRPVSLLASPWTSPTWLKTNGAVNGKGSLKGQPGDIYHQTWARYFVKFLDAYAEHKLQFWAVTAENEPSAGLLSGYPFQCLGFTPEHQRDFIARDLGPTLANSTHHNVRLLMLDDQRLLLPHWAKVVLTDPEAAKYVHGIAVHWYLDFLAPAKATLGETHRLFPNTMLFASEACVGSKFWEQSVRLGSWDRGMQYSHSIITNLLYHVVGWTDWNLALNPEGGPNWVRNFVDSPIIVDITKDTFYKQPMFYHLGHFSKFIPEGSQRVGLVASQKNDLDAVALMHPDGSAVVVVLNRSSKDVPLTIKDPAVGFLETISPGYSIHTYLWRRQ
Procedure, shortened: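 Compounds titrated from 0.6 nM upwards against 0.2 nM enzyme in pH 5.9 citric acid/KH2PO4, taurocholate, tween-20; blue fluorogenic substrate 80 uM, 40 min room temperature, stopped and read Ex 365/Em 440 for AC50.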

[20] = biological target: Rap guanine nucleotide exchange factor 4 (Homo sapiens) (UniProt Q8WZA2); assay: Confirmatory qHTS for agonist of cAMP-regulated guanine nucleotide exchange factor 4 (EPAC2) (AID 1645884);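 also: nucleotide exchange releases bodipy-GDP from Rap1 and this lowers its fluorescence; % is scaled to controls: 0 for no effect and ±100 for the full control effect; nearly all actives have a fitted effect of over 65% in size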
[21] = measured here: cell count channel max response
[22] = measured here: lipid channel max response

O=C(c1ccco1)N1CCC2(CC1)CN(c1ccccn1)C2
11.7%: max response [9, 22]
3%: max response [9, 21]
inactive: activity change, negative = inhibition [1] 2.14% | Potency [2] | activity, negative = inhibition [3] -14.8% | Potency [4] > 46 µM | Potency [5] | Potency [6] | Potency [7] | activity change, negative = inhibition [9] 5.94% | outcome [10]
active: Potency [8] 10 µM

COc1ccc(C(=O)N2CCC[C@@]3(CCN(C(=O)NC(C)C)C3)C2)cc1
inactive: activity change, negative = inhibition [1] -14% | activity change, negative = inhibition [11] 8.55% | activity, negative = inhibition [3] -9.21% | Potency [4] > 46 µM | Potency [5] | Potency [6] | Potency [8] | activity change, negative = inhibition [9] 3.48% | outcome [10]
active: Potency [2] 12.6 µM
15.8%: max response [9, 22]
8.84%: max response [9, 21]

CC(=O)NCCNc1ncncc1-c1ccccc1C(F)(F)F
-7.27%: max response [9, 21]
inactive: activity change, negative = inhibition [1] 1.26% | Potency [2] | activity, negative = inhibition [3] 6.6% | Potency [4] > 46 µM | Potency [5] | Potency [6] | Potency [8] | activity change, negative = inhibition [9] -1.77% | Potency [12] | outcome [10]
-8.94%: max response [9, 22]

COc1ccc(CNc2nc(-c3ccoc3)nc3ccccc23)c(OC)c1
2.43%: max response [9, 22]
inactive: activity change, negative = inhibition [1] -10.8% | activity change, negative = inhibition [11] -8.73% | activity, negative = inhibition [3] 6.96% | Potency [13] > 46 µM | Potency [4] > 46 µM | Potency [5] | Potency [6] | activity change, negative = inhibition [9] 11% | outcome [10]
-6.93%: max response [9, 21]

O=c1c(-c2cccs2)nc2cnc(Nc3ccccc3)nc2n1C[C@H]1CCCO1
inactive: activity change, negative = inhibition [1] -12.9% | activity change, negative = inhibition [11] -16.9% | activity, negative = inhibition [3] 22.1% | Potency [13] > 9.22 µM | Potency [4] > 46 µM | Potency [5] | Potency [6] | Potency [8] | Potency [14] | Potency [15] | Potency [12] | outcome [10] | Potency [16] | Potency [17] | Potency [18]
active: Potency [2] 2.51 µM

COc1ccc(Oc2ncc3ncc(=O)n(Cc4ccc(F)cc4)c3n2)cc1
inactive: Potency [19] > 11.4 µM | activity change, negative = inhibition [1] -18.4% | activity change, negative = inhibition [11] -10.2% | activity, negative = inhibition [3] -0.377% | Potency [13] > 9.22 µM | Potency [4] > 46 µM | Potency [5] | outcome [10] | Potency [16] | Potency [17]

COC(=O)N1CCC2(CC1)CCN(c1cccc(-c3ccccc3)c1)CC2
inactive: Potency [19] > 11.4 µM | activity change, negative = inhibition [1] -18.3% | Potency [2] | activity, negative = inhibition [3] 13% | Potency [4] > 46 µM | Potency [5] | Potency [6] | Potency [7] | outcome [10] | Potency [16] | Potency [17] | Potency [20]
